PubChem BioAssay (Tox21)
Results filed as inconclusive are left out. A call without a number means that no potency is given here. Calls of active or inactive are those of the source. Calls come from the whole dose curve; as a rule, active = well fitted cell-killing curve with a large enough effect in the repeat runs; inconclusive = weak or mixed curves, or effect the other way; inactive = no such curve, though single readings can be large or run the other way.

assay: qHTS assay to identify small molecule antagonists of the retinoid-related orphan receptor gamma (ROR-gamma) signaling pathway - cell viability counter screen (AID 1159520); conditions: Tet-on RORgamma CHO cells viability, ATP luminescence, 16 h; series mostly up to 92.4 µM; note: nearly all actives have a fitted effect of over 50% in size
Excerpt: U.S. Tox21 Program National Center for Advancing Translational Sciences [NCATS] NIH Chemical Genomics Center [NCGC] U.S. Environmental Protection Agency [EPA] National Institutes of Environmental Health Sciences [NIEHS] National Toxicology Program [NTP] U.S. Food and Drug Administration [FDA] Tox21 Assay Overview: Nuclear steroid hormone receptors are involved in many biological processes including inflammatory responses, cell proliferation, and apoptosis. Environmental factors or compounds disrupting these nuclear receptor pathways and gene expression may promote susceptibility to immunotoxicants and autoimmune diseases. One important group of these expression factors are the retinoid-related orphan receptors. To assess compounds that may interfere with the retinoid-related orphan receptor gamma (ROR-gamma) transcription factor, a cell-based luciferase assay was used. The CHO cell-based assay utilizes a TET-inducible ROR expression factor and ROR response element-LUC reporter gene. Reporter gene activity was induced using Doxycycline Hyclate and measured after 16 hr incubation. Tet-on ROR gamma CHO cells were used to screen against the Tox21 10K compound library for cytotoxicity by measuring the viability of the cells based on the quantitation of the ATP.
Tox21 Assay Protocol Summary: Tet-on ROR gamma CHO cells were dispensed at 1,000 cells in 4 uL of culture medium per well into white wall/solid bottom 1536-well plates using a Multidrop Combi (Thermo Scientific, Waltham, MA) dispenser. Following incubation at 37 C and 5% CO2 for 4 hr, 23 nL of compounds dissolved in DMSO, positive controls or DMSO only were transferred by a Pintool station (Kalypsys, San Diego, CA) and after 2 hr incubation at 37 C, one ul of 1 uM (final concentration) of Doxycycline Hyclate was added to all the wells by using a Flying Reagent Dispenser (FRD) (Aurora Discovery, San Diego, CA). After 16 hr incubation at 37 C and 5% CO2, 5 uL of CellTiter-Glo reagent (Promega Corporation, Madison, WI) was added to each assay plate using FRD. After 30 min incubation at room temperature, luminescence was quantified on a ViewLux plate reader (Perkin Elmer, Waltham, MA).

| Compound | Potency | activity, negative = cytotoxicity |
| --- | --- | --- |
| CC(C)[C@H](N)C(=O)OCCOCn1cnc2c(=O)[nH]c(N)nc21 | inactive | – |
| COCc1ccc(COC)cc1 | inactive | – |
| CCCCCCCCCCCCCCCCCC(=O)OCCCCCCCCCCCCCC(C)C | inactive | – |
| NS(=O)(=O)c1cc2c(cc1Cl)NC(CSCc1ccccc1)=NS2(=O)=O | inactive | – |
| CCCCC=O | inactive | – |
| OC1OC[C@@H](O)[C@H](O)[C@H]1O (stereo not given in full) | inactive | – |
| O=C(O)c1cccc(C(=O)O)n1 | inactive | – |
| OCc1ccccn1 | inactive | – |
| OCCCCCCO | inactive | – |
| O=[N+]([O-])c1ccc(Oc2ccc([N+](=O)[O-])cc2)cc1 | inactive | – |
| CO[Si](OC)(OC)OC | inactive | – |
| C=CCOCC(O)CS(=O)(=O)O (stereo not given) | inactive | – |
| CCC(C)OC(=O)N1CCCCC1CCO (stereo not given) | inactive | – |
| NC(CS)C(=O)O (stereo not given) | inactive | – |
| Nc1ccn(C2CO[C@H](CO)O2)c(=O)n1 (stereo not given in full) | inactive | – |
| NC(=O)Nc1nc2ccccc2[nH]1 | inactive | – |
| CO[Si](CCCNCCC[Si](OC)(OC)OC)(OC)OC | inactive | – |
| CCCC(C)C(=O)O (stereo not given) | inactive | – |
| O=C1OC(=O)c2cc([N+](=O)[O-])ccc21 | inactive | – |
| Nc1[nH]c(=O)ncc1F | inactive | – |

| Compound | Potency | activity, negative = cytotoxicity |
| --- | --- | --- |
| CCCCCCC(CCCCCCCCCCC(=O)OCC(COC(C)=O)OC(C)=O)OC(C)=O (stereo not given) | inactive | – |
| C=C(C)C(=O)OCCCCCCCCCCCCCCCCCC | – | -0.822% [at 19 µM] (inactive) |
| CC(C=O)Cc1ccc(C(C)C)cc1 (stereo not given) | inactive | – |
| CCN1CCCC(OC(=O)C(c2ccccc2)c2ccccc2)C1 (stereo not given) | inactive | – |
| CC(C)N1C(=O)c2ccccc2C1=O | inactive | – |
| CCCCCCCCCCCCCCCCCCOCC(O)CO (stereo not given) | inactive | – |
| CCCCCC[C@@H](CCC)C(=O)O | inactive | – |
| COC(=O)[C@H]1[C@H]2C[C@@H]3c4[nH]c5cc(OC)ccc5c4CCN3C[C@H]2C[C@@H](OC(=O)COc2ccc(OC)cc2)[C@@H]1OC | inactive | – |
| CCOC(=O)Cn1c(=O)sc2cccc(Cl)c21 | inactive | – |
| CCCCCCCCN(C)CCCCCCCC | inactive | – |
| CCCOc1ccccc1-c1nc2n[nH]nc2c(=O)[nH]1 | inactive | – |
| NCCNC(=O)c1ccc(Cl)cn1 | inactive | – |
| CCC(C(=O)NC(N)=O)c1ccccc1 (stereo not given) | inactive | – |
| OCCN1C[C@H](O)[C@@H](O)[C@H](O)[C@H]1CO | inactive | – |
| O=c1[nH]c(=O)n([C@H]2O[C@H](CO)[C@@H](O)[C@@H]2O)cc1/C=C\Br | inactive | – |
| COc1cc(C(=O)N2CCOCC2)cc(OC)c1OC | inactive | – |
| Cc1cc(C)c(NC(=O)CN(CC(=O)O)CC(=O)O)c(C)c1Br | inactive | – |
| CCCC=O | inactive | – |
| Cc1c(C)n(CCN(C)C)c2ccc(C(=O)OCCN(C)C)cc12 | inactive | – |
| CN(C)C(=O)C(CCN1CCC(O)(c2ccc(Cl)cc2)CC1)(c1ccccc1)c1ccccc1 | inactive | – |
